Compound activity: PubChem, National Center for Advancing Translational Sciences (NCATS)
Most compounds without a hit are left out; they make up all but 21% or so of the library.
AMA1 RON2 block – inhibitors of Plasmodium falciparum AMA1-RON2 interaction | AlphaScreen AMA1-biotinylated RON2 peptide binding | 360,000 compounds, 0.2% hits | AID 720542 | Potency, µM (top dose mostly 58.2 µM), for inactives: at the top dose activity change, negative = inhibition, hits mostly inhibitors;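 also: potency is read from the fitted curve at half-maximal effect; 0% = vehicle wells and -100% = peptide control; nearly all actives have a fitted effect of over 45% in size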
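AMA1 (3D7) with his tag at 25 nM final met compounds first, then biotinylated RON2 peptide at 25 nM; detection used donor plus acceptor beads, 10 µg/mL apiece, read by AlphaScreen after 30 min at room temperature.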
Shiga inhibitor – Shiga toxin inhibition; Vero cells, Shiga toxin protein synthesis inhibition reporter; inhibition, % at 38.7 µM; 290,000 compounds, 9.2% hits; AID 2315; in the data active = inhibition mostly above about 28%, no sharp cut-off; inactive = mostly below about 43%; also: 0% is about no effect
HCV inhibitor – blocks hepatitis C virus; Huh7.5.1 HCVcc-Cre infection, luciferase reporter, 44 h; Potency, µM (doses to about 41.8 µM), for the others: at the top dose activity change, negative = inhibition, usual class: inhibitors; 340,000 compounds, 3.4% hits; AID 651820; also: potency is read from the fitted curve at half-maximal effect; % is scaled to controls: 0 for no effect and ±100 for the full control effect
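Antiviral activity was scored by luciferase reporter output from cells infected with HCVcc-Cre (~0.5 moi) in presence of compound, 44 h infection period, cells seeded 1,000/well 4 h prior.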
Pf growth 48h – inhibits P. falciparum growth in the first generation, 48 h | 310,000 compounds, 5.9% hits | Potency, µM (doses to about 28.7 µM), for inactives: top-dose activity change, negative = inhibition, actives largely listed as inhibitors | P. falciparum luciferase growth in erythrocytes, 48 h; also: potency is read from the fitted curve at half-maximal effect; % is scaled to controls: 0 for no effect and ±100 for the full control effect
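In quantitative HTS format, infected erythrocytes bearing luciferase-reporter parasites were treated for a single generation at 37 C. Luminescence after adding detection reagent served as the growth measure.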
CHX counter – counter-screen for Shiga toxin inhibitors: cycloheximide protein synthesis inhibition; 300,000 compounds, 12% hits; cell reporter, cycloheximide protein synthesis inhibition counterscreen; max response, %; AID 2314; in the data active = max response mostly above about 13%, no sharp cut-off; inactive = mostly below about 14%; also: read at 38.3 µM for the half of the compounds with a filed dose; 0% is about no effect
Pf growth 96h – P. falciparum growth inhibition at 96 hours; P. falciparum luciferase reporter growth, 96 h; Potency, µM (titrated, usually from 28.7 µM), for the others: at the highest dose activity change, negative = inhibition, actives largely listed as inhibitors; 320,000 compounds, 6.9% hits; AID 504834; also: potency is read from the fitted curve at half-maximal effect; % is scaled to controls: 0 for no effect and ±100 for the full control effect
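96 h incubation, 37 C, 5% CO2, of luciferase-reporter P. falciparum-infected RBCs (2% hematocrit, 0.05% parasitemia final) with test compounds; endpoint luminescence.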
* marks the source's active call; other numbers are inactive results; u = inconclusive; x = no result given; [ ] = another dose, or the depositor's remark. Unless noted, calls follow the shape of the dose curve; as a rule, active = well fitted curve in the direction sought with a large enough effect; inconclusive = small, poorly fitted or top-dose-only effect, or another doubt; inactive = no such curve, though single readings can be large; an effect the other way counts as inactive or inconclusive.

SMILES | AMA1 RON2 block | Shiga inhibitor | HCV inhibitor | Pf growth 48h | CHX counter | Pf growth 96h
CC(=C/c1ccc(C(C)C)cc1)/C=N/NC(=O)CSc1ccccn1 | 2% | 157* | u | u | 71* | -15%
CC[n+]1c(/C=C(/C)SC)sc2ccccc21 | -9% | 6 | u | 1.7µM* | -2 | u
CC1CCCN(S(=O)(=O)c2cccc(C(=O)NCC3CCCO3)c2)C1 (stereo unspecified) | -12% | x | 17% | x | x | x
Oc1ccc(O)c(/C(=N/Nc2ccccc2)c2ccccc2)c1 | x | 17 | x | u | 27* | u
COc1ccc(CNc2ncccc2[N+](=O)[O-])cc1 | -5% | 52* | 3% | 20% | 26* | 66%
N#Cc1nc(-c2ccc(OCc3ccc(Cl)cc3)cc2)oc1N1CCOCC1 | -5% | -14 | u | 23% | -7 | 10µM*
CC1(C)C=C(c2ccc(O)cc2)CC(C)(C)N1 | 0% | -5 | 14% | 4% | -1 | 13µM*
S=c1[nH]ncn2c1cc1oc3ccccc3c12 | 31% | 40 | 1% | 34% | 11 | 0%
COc1ccc(-c2sc3cc4c(cc3c2-c2ccc(OCCN3CCOCC3)cc2)OCO4)cc1 | 6% | x | -49% | x | x | x
CCOC(=O)Cn1nnnc1C(CC)N(Cc1ccccc1)Cc1cc2cc(C)ccc2[nH]c1=O (stereo unspecified) | 0% | -18 | 7% | x | -4 | u
CCN(CC)c1ccc(NC(=O)c2ccc(S(=O)(=O)N3CCOCC3)cc2)cc1 | -1% | x | u | x | x | x
Cc1cc(NC(=O)CCC(=O)N(CC(=O)NC2CCCC2)c2ccccc2)no1 | -22% | -3 | -15% | u | 1 | 15µM*
CN(C)S(=O)(=O)c1cccc(COC(=O)CN2C(=O)NC3(CCCC3)C2=O)c1 | -10% | 16 | -11% | 12% | -1 | 32%
COC(=O)c1ccc2c(=O)n(CCN3CCOCC3)c(SCC(=O)Nc3ccc(C)cc3)nc2c1 | 1% | -5 | -8% | 0% | 8 | 12µM*
Brc1ccc(-c2csc(NNC3=NCCCCC3)n2)cc1 | -4% | 42 | u | 10µM* | 25* | u
CC12CCC(C(=O)N/N=C/c3ccc(O)cc3)(OC1=O)C2(C)C (stereo unspecified) | 111% | -3 | 17% | 21% | 2 | 37%
CCOc1ccccc1-n1nnnc1SCc1nc2ccccc2s1 | 13% | 168* | -28% | 62% | 48* | 7%
CCCCOCCCNC(=O)C[C@@H]1C[C@@]2(C(=O)OCC)CCCC=C2N(CCc2ccc(OC)c(OC)c2)C1=O | -17% | x | x | x | x | x
Cc1c(NC(=O)COc2cccc(Br)c2)c(=O)n(-c2ccccc2)n1C | 13% | -5 | 7% | 9% | -4 | 1%
C=CCn1c(CNS(=O)(=O)c2ccc(Br)cc2)n[nH]c1=S | 63% | -4 | -4% | 50% | -1 | -2%
CCNC(=S)N(CCc1c(C)[nH]c2ccc(Cl)cc12)Cc1ccco1 | 0% | 4 | 10µM* | u | 1 | u
O=C(C1CC(c2ccc(F)cc2)=NO1)N1CCC2(CC1)OCCO2 (stereo unspecified) | -4% | 71* | 26% | x | 45* | x
S=c1[nH]nc(-c2cc(-c3ccccc3)n[nH]2)n1/N=C/C(Br)=C/c1ccccc1 | 77% | 63* | u | 5.2µM* | 28* | 9.3µM*
Cn1ncc(Cl)c1C(=O)N1CCN(c2ccc(Cl)c(Cl)c2)CC1 | -10% | 1 | -23% | 21% | 10 | 21%
CCN(C(=O)CSc1nc2ccc([N+](=O)[O-])cc2s1)C1CCS(=O)(=O)C1 (stereo unspecified) | -1% | -3 | -7% | u | 13* | 12µM*
SMILES | AMA1 RON2 block | Shiga inhibitor | HCV inhibitor | Pf growth 48h | CHX counter | Pf growth 96h
CCNC(=S)NC1CC2CCCC(C1)N2CCc1ccccc1 (stereo unspecified) | 2% | -22 | u | u | 0 | 8.3µM*
CCOC(C(=O)OCCC[N+](C)(CC)CC)(c1ccccc1)c1ccccc1 | -3% | 21 | -3% | 2.1µM* | 6 | x
c1ccc2c(c1)Nc1ccncc1S2 | -3% | -2 | u | 15µM* | 16 | u
O=c1c2c(nc3nc(CCc4ccccc4)[nH]n13)CCC2 | -6% | -10 | 7% | 0% | -3 | u
COC(=O)c1ccccc1NC(=O)/C=N/O | 11% | -19 | u | 18% | -4 | x
O=S(=O)(Nc1c(F)cccc1F)c1ccc(Cl)nc1 | -13% | x | 12%[8.37 µM] | 1% | x | 37%
Cc1ccc2nc(-c3ccc(NC(=O)CSCC(=O)O)cc3)sc2c1 | -8% | 87* | 6% | 220% | 55* | 403%
Cc1ccc(S(=O)(=O)NCC(=O)N2CCN(S(=O)(=O)c3ccc(Cl)cc3)CC2)cc1C | 10% | x | 0% | -2% | x | 0%
CCOc1ccc(/C=N/NC(=O)c2ccccc2O)cc1CN1CC2CC(C1)c1cccc(=O)n1C2 (stereo unspecified) | 38% | x | 2% | u | x | 13µM*
CC(C(=O)c1c[nH]c2ccccc12)N1CCN(C(=O)c2ccco2)CC1 (stereo unspecified) | -5% | -3 | 8% | 1.9µM* | -2 | 2.1µM*
CCCCn1c(=O)c(C(=O)c2ccccc2)nc2ccccc21 | -22% | 18 | u | -3% | 11 | 6%
CC[n+]1c(/C=C(\C)SC)sc2ccccc21 | 1% | 10 | u | 0.29µM* | -1 | u
O=[N+]([O-])c1ccccc1OCCCN1CCOCC1 | 5% | 22 | 8% | 13% | 9.3* | 57%
O=C(/C=C/c1ccccc1)Oc1cccc2cccnc12 | 84% | 23 | -30% | 4.7µM* | 9 | 3.7µM*
CC(C)(C)c1ccc2c(c1)OC(C(=O)N/N=C\c1ccc[nH]1)CO2 (stereo unspecified) | 72% | -2 | 1µM* | u | 9 | 33%
O=C(O)c1ccc(-c2ccc3cc(C45CC6CC(CC(C6)C4)C5)c(O)cc3c2)cc1 | x | 28* | x | x | 45* | x
COc1ccc(N(C)C(=O)c2cn(C)c(=O)c3cc(OC)c(OC)cc23)cc1 | -7% | -5 | 1% | 6% | -1 | u
CCOc1ccc(C2C(C(=O)c3ccco3)=C(O)C(=O)N2CCN2CCOCC2)cc1OCC (stereo unspecified) | -1% | -4 | 3% | 12% | 5 | 31%
O=C(CN1CCN(CC(=O)Nc2ccc(-c3ccccc3)cc2)CC1)Nc1ccc(F)cc1 | -6% | -16 | -3% | -15% | -7 | 0%
CC(C)(C)NC[C@H](O)COc1cccc2c1CCCC2=O | 0% | x | 12% | -78% | x | 1%
Cc1cn([C@H]2C[C@H](O)[C@@H](CNC(=O)[C@@H]3CCCN3Cc3ccccc3)O2)c(=O)[nH]c1=O | 14% | x | x | x | x | x
O=C(c1ccccc1-n1cccn1)N1CCc2c([nH]c3ccccc23)C1c1ccccn1 (stereo unspecified) | 2% | 17 | -8% | u | 11* | 4.7µM*
O=C(O)c1ccc(NC(=O)[C@H](Cc2ccc(O)cc2)NC(=O)c2ccccc2)cc1 | x | -3 | x | -11% | -1 | -13%
